Among the data in PubChem BioAssay are growth inhibition, inhibition and outcome values, retold here.

Assay [1] is described as follows: antimalarial activity against Dd2 strain (AID 2302;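 active means growth inhibition above 50% at the single 2 µM test dose, taken to imply half-maximal potency below 2 µM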;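 further: 0% = DMSO untreated growth and 100% = chloroquine plus artemisinin killed control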). The note with it: P. falciparum Dd2 in RBCs, LDH growth readout, 72 h; at 2 µM; stronger effect = higher value.
The nature of assay [2]: HepG2 cytotoxicity, primary screen, cytotoxicity control for P. falciparum antimalarial project, cell-based, ATP luminescence (AID 2303;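 active means inhibition above 50%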;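 further: 0% = DMSO wells and 100% = digitonin-killed cells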). The note with it: HepG2 viability, 24-48 h, at 10 µM, stronger effect = higher value.
For assay [3], the target named is L-lactate dehydrogenase (Plasmodium falciparum (isolate CDC / Honduras)) (UniProt Q27743). The experiment in a line: PfLDH activity inhibition – cell lysate, 3D7 strain, counter-screen for P. falciparum growth inhibition project (AID 2304).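 Further: 0% = vehicle and 100% = reference inhibitor.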 The note with it: P. falciparum 3D7 crude extract, LDH APAD/NBT absorbance; at 2 µM; stronger effect = higher value.
Sequence of L-lactate dehydrogenase (Plasmodium falciparum (isolate CDC / Honduras)) (Q27743 whole entry, looked up): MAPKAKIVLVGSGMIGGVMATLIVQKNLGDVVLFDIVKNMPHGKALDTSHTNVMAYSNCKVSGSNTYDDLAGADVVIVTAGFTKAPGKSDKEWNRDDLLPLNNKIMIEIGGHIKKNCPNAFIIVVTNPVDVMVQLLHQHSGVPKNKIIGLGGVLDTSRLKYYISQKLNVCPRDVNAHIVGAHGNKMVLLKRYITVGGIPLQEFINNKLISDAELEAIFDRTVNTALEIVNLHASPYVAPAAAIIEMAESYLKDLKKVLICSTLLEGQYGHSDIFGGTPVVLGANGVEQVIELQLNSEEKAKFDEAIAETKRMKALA
A short description of assay [4]: inhibition of 3D7 malaria parasite growth – strain 3D7 (AID 2306).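 Further: 0% = DMSO wells and 100% = chloroquine plus artemisinin control wells.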 The note with it: P. falciparum 3D7 erythrocytic growth, LDH absorbance, 72 h; at 2 µM; stronger effect = higher value.
The target of assay [5] is Calcium-dependent protein kinase 1 (Plasmodium falciparum (isolate 3D7)) (UniProt P62344). The assay can be described thus: PfCDPK1 kinase inhibitors, biochemical, TCAMS library (AID 1159585; cut-off not given, nearly all actives have IC50 up to about 0.98 µM;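 further: inhibitors leave more ATP so luminescence rises with inhibition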). The note with it: recombinant PfCDPK1, Kinase-Glo ATP depletion luminescence.
Sequence of Calcium-dependent protein kinase 1 (Plasmodium falciparum (isolate 3D7)) (P62344 whole entry, looked up): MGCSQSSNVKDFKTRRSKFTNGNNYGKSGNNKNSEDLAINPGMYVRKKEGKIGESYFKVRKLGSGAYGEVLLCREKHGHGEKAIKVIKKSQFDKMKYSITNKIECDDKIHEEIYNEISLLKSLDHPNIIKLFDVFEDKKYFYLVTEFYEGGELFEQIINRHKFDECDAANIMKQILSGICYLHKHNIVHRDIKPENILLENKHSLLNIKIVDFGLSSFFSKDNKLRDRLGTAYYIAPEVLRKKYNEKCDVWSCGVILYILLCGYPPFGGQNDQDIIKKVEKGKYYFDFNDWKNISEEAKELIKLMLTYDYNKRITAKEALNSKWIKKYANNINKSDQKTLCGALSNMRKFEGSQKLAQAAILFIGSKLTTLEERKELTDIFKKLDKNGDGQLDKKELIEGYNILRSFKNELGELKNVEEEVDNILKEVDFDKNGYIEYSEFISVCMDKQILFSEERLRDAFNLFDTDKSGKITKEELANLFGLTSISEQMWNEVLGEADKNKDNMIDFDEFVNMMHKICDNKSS
The target in assay [6] is Plasmodium falciparum protein kinase 6 (PK6, PF3D7_1337100) (UniProt Q8IDW1). The experiment in a line: PfPK6 kinase inhibitors, biochemical, TCAMS library (AID 1159586). The note with it: recombinant PfPK6, Kinase-Glo ATP depletion luminescence.
Sequence of Plasmodium falciparum protein kinase 6 (PK6, PF3D7_1337100) (Q8IDW1 1-305): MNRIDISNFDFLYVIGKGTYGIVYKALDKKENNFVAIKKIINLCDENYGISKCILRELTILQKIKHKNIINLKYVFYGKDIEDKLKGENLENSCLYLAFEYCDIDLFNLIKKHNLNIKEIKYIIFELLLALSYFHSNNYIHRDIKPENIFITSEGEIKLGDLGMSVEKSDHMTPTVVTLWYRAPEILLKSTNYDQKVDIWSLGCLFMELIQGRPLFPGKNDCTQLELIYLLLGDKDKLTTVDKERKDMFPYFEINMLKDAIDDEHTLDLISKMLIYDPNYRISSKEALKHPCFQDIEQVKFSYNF
Assay [7] concerns the target Protein kinase 7 (PK7), Plasmodium falciparum 3D7 (PF3D7_0213400) (UniProt Q7YTF7). The experiment in a line: inhibition of Plasmodium PK7 catalytic activity – biochemical, TCAMS antimalarial set, Kinase-Glo luminescence (AID 1159587). The note with it: recombinant PfPK7, Kinase-Glo ATP depletion luminescence.
In assay [8] the target is Calcium-dependent protein kinase 4 (Plasmodium falciparum (isolate 3D7)) (UniProt Q8IBS5). The assay can be described thus: PfCDPK4 kinase inhibitors, biochemical, TCAMS library (AID 1159588; cut-off not given, nearly all actives have IC50 up to about 0.91 µM). To be noted: recombinant PfCDPK4, Kinase-Glo ATP depletion luminescence.
Sequence of Calcium-dependent protein kinase 4 (Plasmodium falciparum (isolate 3D7)) (Q8IBS5 whole entry, looked up): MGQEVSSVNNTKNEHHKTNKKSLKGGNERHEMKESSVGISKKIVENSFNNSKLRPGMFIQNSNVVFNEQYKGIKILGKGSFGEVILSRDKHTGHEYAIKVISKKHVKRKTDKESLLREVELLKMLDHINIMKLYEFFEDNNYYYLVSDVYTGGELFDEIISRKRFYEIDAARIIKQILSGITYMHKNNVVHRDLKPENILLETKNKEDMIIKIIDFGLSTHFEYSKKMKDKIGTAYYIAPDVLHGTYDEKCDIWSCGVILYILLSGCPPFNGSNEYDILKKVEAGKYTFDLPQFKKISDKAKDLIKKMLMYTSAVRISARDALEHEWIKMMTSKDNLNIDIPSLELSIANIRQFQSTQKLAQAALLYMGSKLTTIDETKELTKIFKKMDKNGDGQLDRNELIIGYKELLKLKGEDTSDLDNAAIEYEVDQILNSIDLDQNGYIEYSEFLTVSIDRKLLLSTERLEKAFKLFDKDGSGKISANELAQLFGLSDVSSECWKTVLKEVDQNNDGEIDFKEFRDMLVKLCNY

Values without a mark were called inactive. For some assays here: Potency and affinity values are given separately. Calls of active or inactive are those of the source. Unless noted, how the calls were made is not given here.

Sequence of Protein kinase 7 (PK7), Plasmodium falciparum 3D7 (PF3D7_0213400) (Q7YTF7 1-343): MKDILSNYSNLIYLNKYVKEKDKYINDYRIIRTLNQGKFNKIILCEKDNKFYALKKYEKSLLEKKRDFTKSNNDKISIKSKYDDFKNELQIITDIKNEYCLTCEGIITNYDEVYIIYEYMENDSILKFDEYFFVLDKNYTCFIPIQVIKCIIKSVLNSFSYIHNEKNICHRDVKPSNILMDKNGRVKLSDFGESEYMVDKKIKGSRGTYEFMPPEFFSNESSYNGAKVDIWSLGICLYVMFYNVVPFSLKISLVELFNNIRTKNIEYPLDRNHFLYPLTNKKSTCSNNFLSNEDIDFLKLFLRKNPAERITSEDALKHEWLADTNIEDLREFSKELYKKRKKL

For the compound `COc1cc(C=CC(=O)N2CCC3(CC2)CC(=O)c2ccccc2O3)cc(OC)c1OC`, the results for the growth inhibition in assay [1] and in assay [4] were 66% (active) and 88% (active), respectively. In addition, the inhibition in assay [2] is 7%; in assay [3] it was -1%. In addition, the result in assay [5], in assay [6], in assay [7] and in assay [8] was inactive.
Consider `CC(C)(C)C(=O)Nc1ccccc1Oc1ccc(Cl)cc1`, for which the figures for the growth inhibition in assay [1] and in assay [4] were 96% (active) and 92% (active), respectively. In addition, the inhibition is 54% (active) in assay [2] and 7% in assay [3]. Besides, the result in assay [5], in assay [6], in assay [7] and in assay [8] was inactive.
As to `CCOc1ccc(C=CC(=O)Nc2ccc3nc(N4CCN(C)CC4)cc(C)c3c2)cc1OC`, the growth inhibition was 70% (active) in assay [1] and 102% (active) in assay [4]. Further, the values for the inhibition in assay [2] and in assay [3] were -2% and -10%, respectively. The result in assay [5], in assay [6], in assay [7] and in assay [8] was inactive.
For the compound `O=C(N[C@H]1CCN(Cc2ccc(OCCCN3CCCCC3)cc2)C1)c1ccc(Cl)c(Cl)c1`, the growth inhibition is 36% in assay [1] and 102% (active) in assay [4]. The inhibition in assay [2] was 27%; in assay [3], 0%. For the same compound, the outcome in assay [5], in assay [6], in assay [7] and in assay [8] was inactive.
`Cc1nc2nc(N)nc(N)c2c(C)c1Cc1ccccc1I`: the growth inhibition is -5% in assay [1] and 96% (active) in assay [4]. Moreover, the inhibition is 63% (active) in assay [2] and 5% in assay [3]. Further, the result in assay [5], in assay [6], in assay [7] and in assay [8] was inactive.
Take `COc1ccc(-c2cccc(NC(=O)c3ccc(Cl)cc3)c2)cc1CN1CCCC1`: the growth inhibition was 52% (active) in assay [1] and 97% (active) in assay [4]. The inhibition in assay [2] is 55% (active); in assay [3] it was -7%. In addition, the result in assay [5], in assay [6], in assay [7] and in assay [8] was inactive.
For the compound `Cc1ccc(NC(=O)C(C)Sc2n[nH]c(-c3ccccc3Br)n2)cc1` (configuration not stated), the growth inhibition in assay [1] was 90% (active); in assay [4], 89% (active). Moreover, the figures for the inhibition in assay [2] and in assay [3] were 2% and -4%, respectively. For the same compound, the result in assay [5], in assay [6], in assay [7] and in assay [8] was inactive.
Turning to `Cc1c(CNCCCNc2cc(=O)c3ccccc3[nH]2)sc(C(F)=C(F)F)c1Br`, the figures for the growth inhibition in assay [1] and in assay [4] were 18% and 94% (active), respectively. For the same compound, the results for the inhibition in assay [2] and in assay [3] were 7% and -2%, respectively. Further, the result in assay [5], in assay [6], in assay [7] and in assay [8] was inactive.
As to `COc1cc2nc(N3CCC(CNC(=O)c4ccc(OC(F)(F)F)cc4)CC3)nc(N)c2cc1OC`, the values for the growth inhibition in assay [1] and in assay [4] were 98% (active) and 100% (active), respectively. Moreover, the inhibition is 16% in assay [2] and -3% in assay [3]. The result in assay [5], in assay [6], in assay [7] and in assay [8] was inactive.
In the case of `Oc1ccc(CCNCCCCCCNCCc2ccc(Cl)cc2)c(Cl)c1O`, the values for the growth inhibition in assay [1] and in assay [4] were 30% and 100% (active), respectively. The inhibition in assay [2] is 23%; in assay [3], -7%. For the same compound, the result in assay [5], in assay [6], in assay [7] and in assay [8] was inactive.
`O=C(Nc1ccc(OC2CCN(Cc3ccsc3)CC2)c(Cl)c1)c1ccco1`: the growth inhibition was 85% (active) in assay [1] and 87% (active) in assay [4]. For the same compound, the inhibition was 7% in assay [2] and -4% in assay [3]. In addition, the outcome in assay [5], in assay [6], in assay [7] and in assay [8] was inactive.
In the case of `Nc1nccc2ccc(-c3ccncc3)cc12`, the growth inhibition in assay [1] was 95% (active); in assay [4], 96% (active). The results for the inhibition in assay [2] and in assay [3] were 19% and 5%, respectively. The result in assay [5], in assay [6], in assay [7] and in assay [8] was inactive.
Consider `Nc1ncc(-c2ccsc2)c2ccc(-c3cnc[nH]3)cc12`, for which the growth inhibition in assay [1] was 70% (active); in assay [4], 100% (active). Also, the inhibition in assay [2] was 31%; in assay [3], -7%. In addition, the outcome in assay [5], in assay [6], in assay [7] and in assay [8] was inactive.
For `CN(Cc1ccccc1)C(=O)CCNS(=O)(=O)c1cc(Br)cnc1N`, the growth inhibition is 61% (active) in assay [1] and 91% (active) in assay [4]. Further, the values for the inhibition in assay [2] and in assay [3] were -5% and 4%, respectively. Also, the result in assay [5], in assay [6], in assay [7] and in assay [8] was inactive.
`O=C(N[C@@H](Cc1ccccc1)[C@H](O)CNCCC(F)(F)F)c1cccc(CCC2CC2)c1`: the growth inhibition in assay [1] is 13%; in assay [4], 87% (active). The inhibition in assay [2] was -4%; in assay [3], 5%. Further, the outcome in assay [5], in assay [6], in assay [7] and in assay [8] was inactive.
With `CCN(CC)CCOc1ccc(C(O)(C#CC(O)(c2ccccc2)c2ccc(OCCN(CC)CC)cc2)c2ccccc2)cc1` (configuration not stated), the growth inhibition in assay [1] and in assay [4] was 99% (active) throughout. In addition, the inhibition in assay [2] is 81% (active); in assay [3], 4%. Moreover, the result in assay [5], in assay [6], in assay [7] and in assay [8] was inactive.
Consider `Ic1cc(Nc2ncnc3ccsc23)ccc1OCc1ccccc1`, for which the growth inhibition is 81% (active) in assay [1] and 101% (active) in assay [4]. For the same compound, the inhibition was 22% in assay [2] and 4% in assay [3]. Also, the result in assay [5], in assay [6], in assay [7] and in assay [8] was inactive.
For the compound `O=C(NCCCCNCC(Cc1cccc(O)c1)c1ccccc1)c1ccc(NC(=O)c2ccc(Cl)cc2)cc1` (configuration not stated), the growth inhibition is 1% in assay [1] and 96% (active) in assay [4]. In addition, the inhibition in assay [2] was -1%; in assay [3], 2%. Also, the result in assay [5], in assay [6], in assay [7] and in assay [8] was inactive.
In the case of `CNC(=O)c1cncc(/C=C/c2ccccc2S(N)(=O)=O)c1`, the growth inhibition was 77% (active) in assay [1] and 100% (active) in assay [4]. Moreover, the inhibition is 17% in assay [2] and -1% in assay [3]. For the same compound, the outcome in assay [5], in assay [6], in assay [7] and in assay [8] was inactive.
